PubChem BioAssay (NCI)
About 79,000 compounds went through this panel and 15% of them were active in at least one assay; those are over-represented in the sample as a whole. Calls of active or inactive are those of the source. Cut-off read from the data, not from the text of the source: active = growth inhibition above about 70%; inactive = the rest.

Assays:
[1] = NCI Yeast Anticancer Drug Screen. Data for the rad52 strain (AID 147);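 note: 0% = growth of vehicle-treated control cultures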; settings: S. cerevisiae rad52 mutant growth inhibition, hits give high values
Outline: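 Genetically altered yeast (DNA damage repair defect) treated with compound; inhibition calculated relative to vehicle.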

[2] = NCI Yeast Anticancer Drug Screen. Data for the wt1 strain (AID 149);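 note: 0% = growth of vehicle-treated wt1 cultures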; settings: S. cerevisiae wt1 strain (SPY 50644) growth inhibition, hits give high values
Outline: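 wt1 strain grown with compound or vehicle; inhibition taken from the growth difference.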

[3] = NCI Yeast Anticancer Drug Screen. Data for the rad50EPP+ strain (AID 151);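 note: 0% = growth of vehicle-treated control cultures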; settings: S. cerevisiae rad50 mutant strain, hits give high values
Outline: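 Strain rad50EPP+; compound exposure; % growth inhibition vs vehicle.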

[4] = NCI Yeast Anticancer Drug Screen. Data for the mgt1 strain (AID 153); settings: S. cerevisiae mgt1 mutant growth inhibition, hits give high values
Outline: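 Read-out: yeast growth inhibition vs vehicle control. Strain mgt1, drawn from a panel altered in DNA damage repair or cell cycle control.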

[5] = NCI Yeast Anticancer Drug Screen. Data for the rad50 strain (AID 155);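 note: 0% = growth of vehicle-only cultures of the same strain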; settings: S. cerevisiae rad50 strain growth inhibition, hits give high values
Outline: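 DNA repair mutant yeast, compound exposure, growth read-out; inhibition is taken relative to vehicle.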

[6] = NCI Yeast Anticancer Drug Screen. Data for the mec2-1 strain (AID 157); settings: S. cerevisiae mec2-1 strain, hits give high values
Outline: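 Cells of the genetically defined mec2-1 yeast strain are incubated with test compound. Inhibition of growth is calculated against vehicle-treated controls.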

[7] = NCI Yeast Anticancer Drug Screen. Data for the rad14 strain (AID 159);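 note: 0% = growth of vehicle-treated control cultures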; settings: S. cerevisiae rad14 strain growth inhibition, hits give high values
Outline: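 DNA repair-defective yeast, compound-exposed; % growth inhibition derived by comparison with vehicle-treated controls.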

[8] = NCI Yeast Anticancer Drug Screen. Data for the sgs1 mgt1 strain (AID 161);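 note: 0% = growth of cultures given vehicle only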; settings: S. cerevisiae sgs1 mgt1 strain, hits give high values
Outline: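 Mutant yeast exposed to compound; growth scored against vehicle-only wells.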

[9] = NCI Yeast Anticancer Drug Screen. Data for the CLN2oe strain (AID 163);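 note: 0% = growth of vehicle-only control cultures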; settings: S. cerevisiae CLN2oe strain, hits give high values
Outline: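 Strain altered in cell-cycle control, incubated with compound; growth compared to solvent-treated controls.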

[10] = NCI Yeast Anticancer Drug Screen. Data for the cln2 rad14 strain (AID 165);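 note: 0% = growth equal to vehicle treated cultures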; settings: S. cerevisiae cln2 rad14 strain, hits give high values
Outline: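 The screen exposed genetically defined yeast (cln2 rad14) to test compounds and scored growth inhibition relative to vehicle-treated controls.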

[11] = NCI Yeast Anticancer Drug Screen. Data for the bub3 strain (AID 167); settings: S. cerevisiae bub3 mutant strain, hits give high values
Outline: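 In this screen, a yeast mutant lacking normal mitotic checkpoint function is challenged with compound. Relative growth versus vehicle gives the inhibition value.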

[12] = NCI Yeast Anticancer Drug Screen. Data for the wt2 strain (AID 169);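 note: 0% = growth of vehicle-treated yeast cultures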; settings: S. cerevisiae wt2 strain growth inhibition, hits give high values
Outline: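 Steps: yeast strain treated with compound; growth recorded; inhibition calculated relative to cultures given vehicle alone.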

[13] = NCI Yeast Anticancer Drug Screen. Data for the sgs1 strain (AID 173);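 note: 0% = growth of vehicle-only control cultures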; settings: S. cerevisiae sgs1 mutant, hits give high values
Outline: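 Inhibition of yeast growth served as the measure. The mutant strain was treated with each compound, and growth was normalised to cultures receiving vehicle alone.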

[14] = NCI Yeast Anticancer Drug Screen. Data for the rad18 strain (AID 177); settings: S. cerevisiae rad18 mutant growth inhibition, hits give high values
Outline: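 Inhibition values reflect reduced yeast growth compared with vehicle-treated controls, using a strain engineered with a DNA damage repair defect.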

[15] = NCI Yeast Anticancer Drug Screen. Data for the mlh1 strain (AID 171);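 note: 0% = growth of vehicle-treated control cultures of the same strain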; settings: S. cerevisiae mlh1 strain growth inhibition, hits give high values
Outline: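 Yeast screen: mutant strain plus compound, growth scored against vehicle control wells.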

[16] = NCI Yeast Anticancer Drug Screen. Data for the mlh1 rad18 strain (AID 175); settings: S. cerevisiae mlh1 rad18 strain growth inhibition, hits give high values
Outline: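 Compound-treated yeast growth, normalised to vehicle controls. Strain bears defined DNA repair mutations.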

[17] = at 5.0 µM (retest, dose inferred, filed as 0.5)
[18] = at 50.0 µM (retest, dose inferred, filed as 5.0)

Measured: growth inhibition

CCc1ccc(NS(=O)(=O)c2ccccc2)c([N+](=O)[O-])c1
active: [1]; at 100.0 µM 76% | [3]; at 100.0 µM 75% | [4]; at 100.0 µM 74% | [5]; at 100.0 µM 72% | [6]; at 100.0 µM 81% | [7]; at 100.0 µM 82% | [8]; at 50.0 µM 70.7% | [9]; at 100.0 µM 73% | [12]; at 100.0 µM 78% | [13]; at 100.0 µM 90% | [14]; at 100.0 µM 87%
inactive: [1]; at 1.2 µM 2% | [1]; at 3.7 µM 2% | [1]; at 11.0 µM 11% | [1]; at 33.0 µM 30% | [2]; at 1.2 µM 1% | [2]; at 3.7 µM 6% | [2]; at 11.0 µM 2% | [2]; at 33.0 µM 5% | [2]; at 100.0 µM 46% | [3]; at 1.2 µM 10% | [3]; at 3.7 µM 18% | [3]; at 11.0 µM 36% | [3]; at 33.0 µM 53% | [4]; at 1.2 µM 0% | [4]; at 3.7 µM 0% | [4]; at 11.0 µM 3% | [4]; at 33.0 µM 22% | [5]; at 1.2 µM 3% | [5]; at 3.7 µM 5% | [5]; [17] 2% | [5]; at 11.0 µM 5% | [5]; at 33.0 µM 22% | [5]; [18] 39% | [5]; at 50.0 µM 37.2% | [6]; at 1.2 µM 1% | [6]; at 3.7 µM 8% | [6]; [17] 6% | [6]; at 11.0 µM 14% | [6]; at 33.0 µM 27% | [6]; [18] 39% | [6]; at 50.0 µM 55% | [7]; at 1.2 µM 2% | [7]; at 3.7 µM 5% | [7]; at 11.0 µM 6% | [7]; at 33.0 µM 11% | [8]; [17] 8% | [8]; [18] 54% | [9]; at 1.2 µM -2% | [9]; at 3.7 µM -2% | [9]; at 11.0 µM 3% | [9]; at 33.0 µM 17% | [10]; [17] 0% | [10]; [18] 20% | [10]; at 50.0 µM 47.5% | [11]; at 1.2 µM -3% | [11]; at 3.7 µM 4% | [11]; [17] -3% | [11]; at 11.0 µM 7% | [11]; at 33.0 µM 28% | [11]; [18] 36% | [11]; at 50.0 µM 53.6% | [11]; at 100.0 µM 67% | [12]; at 1.2 µM -1% | [12]; at 3.7 µM 3% | [12]; at 11.0 µM 3% | [12]; at 33.0 µM 27% | [13]; at 1.2 µM 2% | [13]; at 3.7 µM 5% | [13]; at 11.0 µM 15% | [13]; at 33.0 µM 44% | [14]; at 1.2 µM 2% | [14]; at 3.7 µM 6% | [14]; at 11.0 µM 15% | [14]; at 33.0 µM 43%

CCN(CC)CCN1C(=O)c2cccc3cc(OC)cc(c23)C1=O
inactive: [1]; at 1.2 µM 8% | [1]; at 3.7 µM 48% | [2]; at 1.2 µM -5% | [2]; at 3.7 µM 1% | [2]; at 11.0 µM -3% | [2]; at 33.0 µM -7% | [2]; at 100.0 µM -1% | [3]; at 1.2 µM 9% | [3]; at 3.7 µM 37% | [3]; at 11.0 µM 60% | [4]; at 1.2 µM -10% | [4]; at 3.7 µM -12% | [4]; at 11.0 µM -10% | [4]; at 33.0 µM -4% | [4]; at 100.0 µM 1% | [5]; at 1.2 µM 4% | [5]; at 3.7 µM 43% | [5]; [17] 31% | [6]; at 1.2 µM -10% | [6]; at 3.7 µM -3% | [6]; [17] 5% | [6]; at 11.0 µM -12% | [6]; at 33.0 µM -14% | [6]; [18] 19% | [6]; at 50.0 µM 1.45% | [6]; at 100.0 µM 16% | [7]; at 1.2 µM -10% | [7]; at 3.7 µM 1% | [7]; at 11.0 µM -9% | [7]; at 33.0 µM -6% | [7]; at 100.0 µM 3% | [8]; [17] 13% | [8]; [18] 27% | [8]; at 50.0 µM -4.05% | [9]; at 1.2 µM 2% | [9]; at 3.7 µM -4% | [9]; at 11.0 µM 5% | [9]; at 33.0 µM 7% | [9]; at 100.0 µM 24% | [10]; [17] 27% | [10]; [18] 18% | [10]; at 50.0 µM -3.8% | [11]; at 1.2 µM -9% | [11]; at 3.7 µM -3% | [11]; [17] 11% | [11]; at 11.0 µM -7% | [11]; at 33.0 µM 1% | [11]; [18] 15% | [11]; at 50.0 µM -22.1% | [11]; at 100.0 µM 11% | [15]; at 1.2 µM -24% | [15]; at 3.7 µM -5% | [15]; at 11.0 µM -7% | [15]; at 33.0 µM -15% | [15]; at 100.0 µM 9% | [13]; at 1.2 µM -4% | [13]; at 3.7 µM 40% | [13]; at 11.0 µM 42% | [13]; at 33.0 µM 36% | [13]; at 100.0 µM 42% | [16]; [17] 12% | [16]; [18] 36% | [16]; at 50.0 µM -14.2% | [14]; at 1.2 µM 7% | [14]; at 3.7 µM -2% | [14]; at 11.0 µM -13% | [14]; at 33.0 µM -12% | [14]; at 100.0 µM 12%
active: [1]; at 11.0 µM 72% | [1]; at 33.0 µM 91% | [1]; at 100.0 µM 93% | [3]; at 33.0 µM 86% | [3]; at 100.0 µM 93% | [5]; at 11.0 µM 74% | [5]; at 33.0 µM 90% | [5]; [18] 94% | [5]; at 50.0 µM 79.6% | [5]; at 100.0 µM 93%

Cc1[nH]c2ccccc2c1C(c1ccc(N)cc1)c1c(C)[nH]c2ccccc12
active: [5]; [18] 90% | [5]; at 50.0 µM 95.3%
inactive: [1]; at 1.2 µM 3% | [1]; at 3.7 µM 3% | [1]; at 11.0 µM -6% | [1]; at 33.0 µM -1% | [1]; at 100.0 µM 41% | [2]; at 1.2 µM -2% | [2]; at 3.7 µM -1% | [2]; at 11.0 µM -2% | [2]; at 33.0 µM -1% | [2]; at 100.0 µM 45% | [3]; at 1.2 µM 4% | [3]; at 3.7 µM -4% | [3]; at 11.0 µM -4% | [3]; at 33.0 µM -2% | [3]; at 100.0 µM -8% | [4]; at 1.2 µM -3% | [4]; at 3.7 µM 0% | [4]; at 11.0 µM 0% | [4]; at 33.0 µM 0% | [4]; at 100.0 µM 48% | [5]; at 1.2 µM 6% | [5]; at 3.7 µM 3% | [5]; [17] 0% | [5]; at 11.0 µM -5% | [5]; at 33.0 µM 1% | [5]; at 100.0 µM 40% | [6]; at 1.2 µM -1% | [6]; at 3.7 µM -1%
